For seven compounds, growth results are on record in PubChem BioAssay (NCI).

The panel holds about 83,000 compounds, 20% with a hit somewhere; the sample as a whole holds those more often.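 Compound tested at a single concentration for 48 hours in 96-well plates; a percent growth value below 10 was scored as active.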 Unmarked numbers belong to inactive results. Activity calls are given as the source filed them.

Common to all, as to assay: NCI-60 one-dose screen, 48 h (100 = growth as untreated, 0 = no growth, -100 = all killed)
What all share (details): 10 µM unless noted

The subject of assay [1] is MOLT-4 leukemia.
Assay [2] relates to SR leukemia.
Assay [3] deals with RPMI-8226 leukemia.
In assay [4] the test system is OVCAR-8 ovarian.
Assay [5] relates to OVCAR-5 ovarian.
Assay [6] has as its system OVCAR-4 ovarian.
Assay [7] concerns SK-OV-3 ovarian.
The subject of assay [8] is IGROV1 ovarian.
The subject of assay [9] is OVCAR-3 ovarian.
The subject of assay [10] is HS 578T breast.
For assay [11], the system named is NCI/ADR-RES ovarian.
Assay [12] deals with T-47D breast.
In assay [13] the test system is BT-549 breast.
The test system of assay [14] is MDA-MB-435 melanoma.
For assay [15], the system named is SW-620 colon.
The subject of assay [16] is MCF7 breast.
Assay [17] relates to HCT-116 colon.
Assay [18] has as its system HCC-2998 colon.
For assay [19], the system named is KM12 colon.

Turning to `CCCCC1(CCC)C(=O)NC(=S)NC1=O`, the growth was 96.8% in [1]; 126% in assay [2]; 104% in assay [3]; 128% in assay [4]; 102% in [5]; 95.9% in assay [6]. Moreover, the growth was 109% in [7]; 87.9% in assay [8]; 93.3% in assay [9]; 111% in [10]; 102% in assay [11]; 92.3% in assay [12]. The growth in assay [13] was 107%; in [14], 116%; in assay [15], 109%; in assay [16], 95.7%; in assay [17], 99.2%; in assay [18], 106%. Besides, in assay [19], the growth is 109%.

Regarding `O=C(O)c1c(Cl)n(Cc2ccc(O)cc2)c2ccc(O)cc12`, the growth in assay [1] was 109%; in assay [2], 106%; in [3], 70.9%; in [4], 103%; in [5], 92.4%; in assay [6] it was 104%. The growth in assay [7] is 115%; in assay [8] it was 63.4%; in [9], 93.9%; in [10] it was 102%; in assay [11], 118%; in [12] it was 118%. Further, the growth in [13] is 99.4%; in assay [14], 87%; in assay [15], 101%; in assay [16], 101%; in assay [17] it was 95%; in [18] it was 119%. Besides, the growth in [19] was 107%.

In the case of `NC(=O)C(Br)c1ccccc1` (centres undefined), the growth in assay [1] is 74.2%; in assay [2] it was 46.1%; in assay [3], 96.6%; in [4] it was 90.8%; in [5] it was 114%; in assay [6], 89.6%. The growth in assay [7] was 117%; in [8], 80.3%; in assay [9] it was 91.9%; in assay [10] it was 103%; in [11] it was 105%; in assay [12] it was 95.3%. Also, the growth in assay [13] was 77.6%; in [14], 94.1%; in [15], 117%; in [17] it was 82.8%; in assay [18], 96.4%; in [19], 96.9%.

On to `COc1ccc(C(=O)c2cc(OC)c(OC)c(OC)c2)cc1OC(C)=O`, for which the growth in [1] was 13.9%; in [2], 11.9%; in assay [3], 20.4%; in assay [4], 15.6%; in [5], 57.9%; in assay [6] it was 57.7%. Moreover, the growth in [7] was 24.2%; in assay [8], 25.6%; in assay [9], 5.13% (active); in [10], 44.3%; in assay [11] it was 7.97% (active); in [12], 55.2%. For the same compound, the growth was 8.56% (active) in assay [13]; -16.3% (active) in [14]; 25.1% in assay [15]; 6.24% (active) in assay [17]; 25.5% in [18]; 11.2% in [19].

For the compound `CC(C)OC(=O)[C@H](C)NP(=O)(Oc1ccccc1)C1CCCN(O)C1=O` (some centres undefined), the growth is 93.7% in assay [1]; 89.6% in [2]; 101% in [3]; 106% in [4]; 91.7% in assay [5]; 107% in assay [6]. For the same compound, the growth in assay [7] was 122%; in assay [8] it was 90.6%; in assay [9], 99.4%; in assay [10], 92%; in assay [11] it was 98.4%; in assay [12] it was 94.5%. Also, the growth in assay [13] is 95%; in assay [14], 96.1%; in assay [15], 93.1%; in assay [16], 94.5%; in [17] it was 89.6%; in [18] it was 97.2%. Further, in [19], the growth is 94.5%.

As for `CCNc1nc(Cl)nc(NCC)n1`, the growth in assay [1] is 69.8%; in assay [2] it was 75.8%; in assay [3], 94.3%; in assay [4] it was 58.9%; in assay [5], 104%; in [6] it was 95.6%. In addition, the growth in assay [7] was 109%; in assay [8] it was 29.4%; in assay [9], 108%; in assay [10], 96.8%; in assay [11], 101%; in assay [12], 91%. Besides, the growth was 108% in assay [13]; 101% in assay [15]; 98.7% in [16]; 88.1% in assay [17]; 104% in assay [18]; 106% in assay [19].

On to `CO[C@H]1CC[C@@]2(C)C(=CC[C@@H]3[C@@H]2CC[C@]2(C)C(=O)C(=O)C[C@@H]32)C1`, for which the growth is 115% in [1]; 107% in [2]; 88.9% in assay [3]; 93.3% in [4]; 103% in assay [5]; 113% in assay [6]. For the same compound, the growth in [7] was 103%; in [8], 120%; in [9], 105%; in assay [10], 92.6%; in assay [11], 104%; in [12], 97.1%. Further, the growth in [13] was 106%; in [14], 112%; in assay [15] it was 100%; in assay [17], 97%; in assay [18] it was 109%; in [19], 111%.
